# Data published in PubChem BioAssay (Tox21).
# “And” between values parts separate entries of the source, which are not always exact repeats. Equal entries are not always repeated. Records with an inconclusive call do not appear. Where a call stands in place of a potency, no number is given. Where a structure was tested more than once in an assay, its records may differ in their call. The source made the active and inactive calls. Unless noted, calls come from the whole dose curve; as a rule, active = well fitted curve in the direction sought with a large enough effect in the repeat runs; inconclusive = weak or mixed curves; inactive = no such curve, though single readings can be large; an effect the other way counts as inactive or inconclusive.
# Columns and labels:
# [1] = qHTS assay to identify small molecule antagonists of the thyroid receptor (TR) signaling pathway - cell viability counter screen (AID 743064); note: nearly all actives have a fitted effect of over 50% in size; note: potency is the fitted concentration of half-maximal effect
# In short: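 GH3.TRE-Luc rat pituitary cells dosed after 4 hr plating, co-stimulated with T3 at 1 nM final, incubated 23.5 h at 37 C. Viability measured in the same wells by CellTiter-Fluor fluorescence after 30 min further at 37 C.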
# [2] = qHTS assay to identify small molecule antagonists of the thyroid receptor (TR) signaling pathway (AID 743065); note: nearly all actives have a fitted effect of over 55% in size; note: potency is the fitted concentration of half-maximal effect
# In short: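 GH3.TRE-Luc rat pituitary cells carrying two TR response elements driving luciferase were plated for 4 h, given compound plus 1 nM T3 (final), and incubated 23.5 h at 37 C. ONE-Glo luminescence measured reporter inhibition; CellTiter-Fluor fluorescence tracked cytotoxicity.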
# [3] = tested on: thyroid hormone receptor (rat, GH3 cells); experiment: qHTS assay to identify small molecule agonists of the thyroid receptor (TR) signaling pathway (AID 743066; calls by dose curve)
# [4] = qHTS assay to identify small molecule antagonists of the estrogen receptor alpha (ER-alpha) signaling pathway - cell viability counter screen (AID 743074; calls by dose curve; note: nearly all actives have a fitted effect of over 45% in size; note: potency is the fitted concentration of half-maximal effect)
# [5] = qHTS assay to identify small molecule antagonists of the estrogen receptor alpha (ER-alpha) signaling pathway using the BG1 cell line - cell viability counter screen (AID 743081);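 note: compound given together with 17beta-estradiol as the ER stimulus; nearly all actives have a fitted effect of over 45% in size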; note: potency is the fitted concentration of half-maximal effect
# Aromatase (Homo sapiens) = Aromatase (Homo sapiens) (UniProt P11511); experiment: qHTS assay to identify aromatase inhibitors (AID 743083); note: nearly all actives have a fitted effect of over 55% in size; note: potency is the fitted concentration of half-maximal effect
# [6] = molecular target: Estrogen receptor (Homo sapiens) (UniProt P03372); experiment: qHTS assay to identify small molecule agonists of the estrogen receptor alpha (ER-alpha) signaling pathway (AID 743075; calls by dose curve)
# [7] = molecular target: Estrogen receptor (Homo sapiens) (UniProt P03372); experiment: qHTS assay to identify small molecule agonists of the estrogen receptor alpha (ER-alpha) signaling pathway using the BG1 cell line (AID 743079); note: nearly all actives have a fitted effect of over 20% in size; note: potency is the fitted concentration of half-maximal effect
# [8] = qHTS assay to identify small molecule antagonists of the estrogen receptor alpha (ER-alpha) signaling pathway using the BG1 cell line (AID 743080; calls by dose curve;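 note: BG1 cells stimulated with 17beta-estradiol alongside compound; series mostly up to about 70 µM; nearly all actives have a fitted effect of over 25% in size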)
# In short: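 Luciferase inhibition measured with ONE-Glo after 30 min at RT in BG1Luc4E2 cells given test compounds and 17beta-estradiol for 21.5 h at 37 C; CellTiter-Fluor viability read in the same wells beforehand.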
# [9] = molecular target: Estrogen receptor (Homo sapiens) (UniProt P03372); experiment: qHTS assay to identify small molecule antagonists of the estrogen receptor alpha (ER-alpha) signaling pathway (AID 743069; active = well fitted curve in the direction sought with a large enough effect in the signal ratio in the repeat runs, not every such curve was filed as active; the % refers to the signal ratio)
# In short: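 HEK293 cells stably carrying an ER-alpha-UAS-bla beta-lactamase reporter were pre-cultured overnight in 2% charcoal-stripped FBS medium. Test compounds in DMSO were added together with 17beta-estradiol for 18 hr at 37C. Read-out was fluorescence after 2 hr with LiveBLAzer B/G FRET substrate at room temperature.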
# Sequence of Estrogen receptor (Homo sapiens) (P03372 whole entry, looked up): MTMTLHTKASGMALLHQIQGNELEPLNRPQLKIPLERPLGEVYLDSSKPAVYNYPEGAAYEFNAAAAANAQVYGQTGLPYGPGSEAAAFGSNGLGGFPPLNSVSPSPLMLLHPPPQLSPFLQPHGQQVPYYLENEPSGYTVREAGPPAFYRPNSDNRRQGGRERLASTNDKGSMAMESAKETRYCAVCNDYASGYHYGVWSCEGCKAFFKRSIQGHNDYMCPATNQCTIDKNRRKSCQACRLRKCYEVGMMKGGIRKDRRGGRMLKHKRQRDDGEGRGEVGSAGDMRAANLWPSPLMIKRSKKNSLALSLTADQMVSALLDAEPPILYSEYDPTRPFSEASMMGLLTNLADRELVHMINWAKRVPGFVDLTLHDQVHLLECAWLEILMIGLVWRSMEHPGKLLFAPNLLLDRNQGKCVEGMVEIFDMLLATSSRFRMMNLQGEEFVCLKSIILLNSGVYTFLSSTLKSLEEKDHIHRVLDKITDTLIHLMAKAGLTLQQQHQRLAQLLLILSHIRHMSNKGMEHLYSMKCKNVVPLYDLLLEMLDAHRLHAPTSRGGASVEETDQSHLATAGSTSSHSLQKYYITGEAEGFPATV
# Sequence of Aromatase (Homo sapiens) (P11511 whole entry, looked up): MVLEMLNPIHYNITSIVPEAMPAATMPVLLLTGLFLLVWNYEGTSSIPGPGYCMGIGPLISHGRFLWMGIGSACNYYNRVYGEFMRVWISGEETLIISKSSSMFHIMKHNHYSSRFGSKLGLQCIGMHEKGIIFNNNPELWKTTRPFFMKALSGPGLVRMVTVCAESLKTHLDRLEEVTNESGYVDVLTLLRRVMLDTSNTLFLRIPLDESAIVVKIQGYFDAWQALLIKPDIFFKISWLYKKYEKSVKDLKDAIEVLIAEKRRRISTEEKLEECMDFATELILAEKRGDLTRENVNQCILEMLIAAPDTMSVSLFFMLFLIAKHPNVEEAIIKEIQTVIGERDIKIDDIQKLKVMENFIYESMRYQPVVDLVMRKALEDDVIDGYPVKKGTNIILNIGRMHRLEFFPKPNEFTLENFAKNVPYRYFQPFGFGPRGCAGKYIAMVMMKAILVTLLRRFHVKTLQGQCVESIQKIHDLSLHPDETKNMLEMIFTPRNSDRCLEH
Compound,Potency [1],Potency [2],Potency [3],Potency [4],Potency [5],Potency (Aromatase (Homo sapiens)),Potency [6],Potency [7],Potency [8],Potency [9]
OC[C@H]1O[C@@H]2O[C@H]3[C@H](O)[C@@H](O)[C@@H](O[C@H]4[C@H](O)[C@@H](O)[C@@H](O[C@H]5[C@H](O)[C@@H](O)[C@@H](O[C@H]6[C@H](O)[C@@H](O)[C@@H](O[C@H]7[C@H](O)[C@@H](O)[C@@H](O[C@H]8[C@H](O)[C@@H](O)[C@@H](O[C@H]1[C@H](O)[C@H]2O)O[C@@H]8CO)O[C@@H]7CO)O[C@@H]6CO)O[C@@H]5CO)O[C@@H]4CO)O[C@@H]3CO,inactive,inactive,inactive,inactive,inactive,–,–,–,–,–
CC(=O)C1(C)CC2=C(CCCC2(C)C)CC1C (configuration not stated),inactive,inactive,inactive,inactive,inactive,inactive,–,–,–,–
COC(=O)C1=C(C)NC(C)=C(C(=O)OCCN(C)Cc2ccccc2)C1c1cccc([N+](=O)[O-])c1 (configuration not stated),13.3 µM (active) and 19.2 µM (active),9.44 µM (active) and 17.1 µM (active),inactive,inactive,54.2 µM (active),29.8 µM (active) and 60.8 µM (active),inactive,–,–,–
CCCc1c(OCCCCc2nn[nH]n2)ccc(C(C)=O)c1O,inactive,23.7 µM (active) and 61.1 µM (active),inactive,inactive,inactive,inactive,inactive,inactive,inactive,–
c1ccc2cc(Nc3ccc(Nc4ccc5ccccc5c4)cc3)ccc2c1,inactive,inactive,inactive,inactive,inactive,inactive,–,–,–,–
CC(CCC(=O)O)(c1ccc(O)cc1)c1ccc(O)cc1,inactive,inactive,inactive,inactive,inactive,inactive,inactive,61.1 µM (active),inactive,inactive
CC(C)CC(C)(O)C#CC(C)(O)CC(C)C (configuration not stated),inactive,inactive,inactive,inactive,inactive,–,–,–,–,–
OC1CCCCCCCCCCC1,inactive,inactive,inactive,inactive,inactive,inactive,inactive,inactive,inactive,–
Cc1cccc(N(C)C(=S)Oc2ccc3ccccc3c2)c1,inactive,inactive,inactive,inactive,inactive,inactive,inactive,–,–,–
CC(=O)Oc1ccccc1C(=O)Nc1ncc([N+](=O)[O-])s1,29.8 µM (active) and 19.7 µM (active),11.9 µM (active) and 7.85 µM (active),inactive,7.56 µM (active),–,inactive and 19.7 µM (active),inactive,0.668 µM (active),–,inactive
Cc1ccc2c(n1)Oc1ccc(C(C)C(=O)OCC(=O)N(C)C)cc1C2 (configuration not stated),inactive,inactive,inactive,inactive,inactive,inactive,inactive,inactive,–,–
CCCCOCCOCCOCCO,inactive,inactive,inactive,inactive,inactive,inactive,inactive,inactive,inactive,–
c1ccncc1,inactive,inactive,inactive,inactive,inactive,inactive,inactive,inactive,inactive,inactive
CC(=O)O[C@]1(C(C)=O)CC[C@H]2[C@@H]3C=C(Cl)C4=CC(=O)[C@@H]5C[C@@H]5[C@]4(C)[C@H]3CC[C@@]21C,inactive and 54.4 µM (active),24.3 µM (active) and 54.5 µM (active),inactive,inactive,inactive,inactive and 54.4 µM (active),–,–,–,–
Nc1ccccc1N,inactive,5.45 µM (active),inactive,inactive,–,inactive,inactive,inactive,inactive,–
Cc1c(C(N)=O)cc([N+](=O)[O-])cc1[N+](=O)[O-],inactive,inactive,inactive,inactive,inactive,inactive,inactive,inactive,inactive,–
c1ccc2c(c1)c1cccc3ccc4cccc2c4c31,inactive,inactive,inactive,3.07 µM (active) and inactive,inactive,inactive,inactive,inactive,inactive,–
COC(=O)CCC(=O)OC,inactive,inactive,inactive,inactive,inactive,inactive,inactive,inactive,inactive,–
C=CC(C)(CCC=C(C)C)OC(C)=O (configuration not stated),inactive,–,inactive,inactive,inactive,inactive,inactive,inactive,inactive,–
CN1C(C(=O)Nc2ccccn2)=C(O)c2ccccc2S1(=O)=O,inactive,–,inactive,inactive,inactive,inactive,inactive,inactive,inactive,inactive
Nc1ccc(S(=O)(=O)Nc2cnc3ccccc3n2)cc1,inactive,inactive,inactive,inactive,inactive,inactive,–,–,–,–
c1ccc2c(c1)Oc1ccccc1S2,inactive,–,inactive,inactive,inactive,inactive,inactive,inactive and 61.1 µM (active),inactive,inactive
